Bioassay records deposited in PubChem by Fisher Drug Discovery Resource Center.
mcGAS MS inh: mouse cGAS inhibition by mass spec; recombinant mouse cGAS, cGAMP by RapidFire MS; 130,000 compounds, 0.18% hits; inhibition, % at 12.5 µM; Q8C6L5;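 active = inhibition of cGAS enzyme activity at or above 60%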;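 note: enzyme stimulated by 45 bp dsDNA with ATP and GTP substrates; cGAMP share of summed cGAMP plus half ATP and half GTP signals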
Target sequence (Q8C6L5 whole entry, looked up): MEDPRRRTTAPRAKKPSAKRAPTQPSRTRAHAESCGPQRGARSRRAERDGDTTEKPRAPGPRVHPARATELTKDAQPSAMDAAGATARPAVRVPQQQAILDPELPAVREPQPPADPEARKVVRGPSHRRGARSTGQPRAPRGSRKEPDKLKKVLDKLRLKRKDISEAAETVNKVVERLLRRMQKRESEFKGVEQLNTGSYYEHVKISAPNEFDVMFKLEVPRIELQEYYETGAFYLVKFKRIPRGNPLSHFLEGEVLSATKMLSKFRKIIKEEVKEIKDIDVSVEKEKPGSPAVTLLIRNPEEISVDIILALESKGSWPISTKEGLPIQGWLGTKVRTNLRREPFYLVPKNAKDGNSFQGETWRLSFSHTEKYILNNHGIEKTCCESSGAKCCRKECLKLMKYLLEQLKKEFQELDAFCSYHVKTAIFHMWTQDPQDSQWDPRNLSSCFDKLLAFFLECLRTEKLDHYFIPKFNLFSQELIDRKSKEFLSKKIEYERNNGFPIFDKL
* hit, by the source's call. Many of the other results were omitted from the sample, so hits are more common in it than they were.

For O=C(NCc1ccc2sccc2c1)c1ccc(O)cc1 the results were mcGAS MS inh 0.
For O=C(Nc1cc(C(=O)N2CCCCC2)ccc1Cl)C1CCC1 the results were mcGAS MS inh -14.
`CC1=C(n2nnc3ccccc32)C(c2ccccc2)C(C#N)C(=N)O1` (configuration not stated) gave mcGAS MS inh -7.
`CCN1CCN(c2ccc(NC(=O)c3ccc(OC)cc3F)c(C)c2)CC1` gave mcGAS MS inh 0.
`NC(Cc1ccc(O)cc1)C(=O)O` (configuration not stated) gave mcGAS MS inh -3.
O=C1OC(/C=C/c2ccccc2)=NC/1=C/c1cccs1 was read as mcGAS MS inh -13.
Screening N#CC(=Cc1ccc(O)c(O)c1)c1nnc2n1CCCCC2 returned mcGAS MS inh -1.
Cc1ccc(C)c(C(=O)OC(C(N)=O)c2ccccc2)c1 (configuration not stated) was read as mcGAS MS inh -14.
COc1coc(C(=O)Nc2nnc(C)s2)cc1=O was read as mcGAS MS inh 70*.
NS(=O)(=O)c1cc2c(cc1Cl)NCNS2(=O)=O was read as mcGAS MS inh -1.
Screening CSC1(CNC(=O)c2ccc(Oc3ccccc3)nc2)CCOCC1 returned mcGAS MS inh -13.
Screening Cc1oc(C)c(C(=O)Nc2cccc(N3CCCC3=O)c2)c1C returned mcGAS MS inh -3.
`Clc1ccc2c(-n3ccnc3)ccnc2c1` gave mcGAS MS inh 67*.
`COc1ccc(C=Cc2sc3ccccc3[n+]2CCCS(=O)(=O)O)cc1OCc1ccccc1` gave mcGAS MS inh -2.
For CSc1c(C#N)c(SCC(=O)c2cc3ccccc3oc2=O)[nH]c(=O)c1C#N the results were mcGAS MS inh 94*.
Screening Cc1cc(NCc2ccc(Cl)cc2)n(C2CCS(=O)(=O)C2)n1 (configuration not stated) returned mcGAS MS inh -21.
O=C1CSC(=NNC(=S)NCc2ccco2)N1 was read as mcGAS MS inh 83*.
For O=S(=O)(Cc1ccc(Cl)cc1Cl)c1ccc2c(c1)OCCO2 the results were mcGAS MS inh 4.
Screening COc1cc(C(=O)c2c(C(F)(F)F)oc3c2C(=O)c2ccccc2C3=O)cc(OC)c1OC returned mcGAS MS inh -16.
COC(=O)CNC(=O)c1cc(OC)c(Br)c(OC)c1 was read as mcGAS MS inh -3.
Screening CCOC(=O)Oc1cc2oc(=O)sc2cc1Br returned mcGAS MS inh 74*.
Screening O=S(=O)(c1ccccc1O)C(F)(F)F returned mcGAS MS inh -13.
`COc1ccc(C)cc1CNc1ccc(C(N)=O)c(C)c1` gave mcGAS MS inh -29.
For CCc1nnc2n1N(C(C)=O)C(c1ccc(F)cc1)=C(C(C)=O)S2 the results were mcGAS MS inh 3.
For Cc1cc(C(=O)CN(C)Cc2nccn2CC(F)(F)F)c(C)[nH]1 the results were mcGAS MS inh -36.
For NC(=S)N1N=C2C(=Cc3cccc([N+](=O)[O-])c3)CCCC2C1c1cccc([N+](=O)[O-])c1 (configuration not stated) the results were mcGAS MS inh 49.
`N#Cc1cc(I)c(O)c([N+](=O)[O-])c1` gave mcGAS MS inh 95*.
O=C1Nc2ccc(Br)cc2C1=O was read as mcGAS MS inh 5.
Screening Cc1ccc(-c2nnc(Nc3cccc(O)c3)c3ccccc23)cc1S(=O)(=O)NC(C)(C)C returned mcGAS MS inh 0.
N#CC(=Cc1ccc(F)cc1)c1nnc2n1CCCCC2 was read as mcGAS MS inh 44.
`Cc1ccc(S(=O)(=O)c2nnc(-c3ccccc3)s2)cc1` gave mcGAS MS inh -3.
CC(C)C(NS(=O)(=O)c1ccccc1)C(=O)N1CCN(c2ccccc2Cl)CC1 (configuration not stated) was read as mcGAS MS inh -10.
COCCN(Cc1ccco1)S(=O)(=O)Cc1cccc(C)c1 was read as mcGAS MS inh 89*.
Screening COC(=O)Cc1cc(C2CCN(Cc3cccnc3OC)CC2)n[nH]1 returned mcGAS MS inh -12.
Nc1ccnc(N2CCCC(Cc3cccc(Cl)c3)(C(=O)O)C2)n1 (configuration not stated) was read as mcGAS MS inh -2.
Cc1ccc(S(=O)(=O)/C(C#N)=C/N2CCN(c3ccccc3)CC2)cc1 was read as mcGAS MS inh 1.
`Cc1nn(-c2ccccc2)c2nc3cccc(=O)n3c(-c3ccc(Cl)cc3)c12` gave mcGAS MS inh -4.
Screening N[C@@H](Cc1cc(-c2ccc(Cl)cc2Cl)cc(CP(=O)(O)O)c1O)C(=O)O returned mcGAS MS inh 70*.
`CCc1ccccc1-n1ccc2nc(N3CCCCC3)ncc2c1=O` gave mcGAS MS inh -18.
COc1ccc(CNc2ncn[nH]2)cc1OC was read as mcGAS MS inh -2.
`CC(C)OC(=O)C(C#N)=Cc1ccc([N+](=O)[O-])o1` gave mcGAS MS inh 64*.
For O=c1cc(COc2cccc(-c3nnc4n3CCCCC4)c2)nc2sccn12 the results were mcGAS MS inh -5.
`CNc1nnc(SCc2ccccc2Br)s1` gave mcGAS MS inh -4.
For CC(=C(C#N)C#N)c1ccc2c(c1)OCO2 the results were mcGAS MS inh -2.
`Cc1ccc(C(=O)Nc2ccc(S(=O)(=O)O)c3cc(S(=O)(=O)O)cc(S(=O)(=O)O)c23)cc1NC(=O)c1cccc(NC(=O)Nc2cccc(C(=O)Nc3cc(C(=O)Nc4ccc(S(=O)(=O)O)c5cc(S(=O)(=O)O)cc(S(=O)(=O)O)c45)ccc3C)c2)c1` gave mcGAS MS inh 93*.
CCCc1nnc2sc(-c3cc(C(C)C)[nH]n3)nn12 was read as mcGAS MS inh -29.
Screening COc1cccc(CNC(=O)C(=O)Nc2cc3c4c(c2)CCN4C(=O)CC3)c1 returned mcGAS MS inh -11.
Screening CCC(=O)NC(C)c1sc(-c2ccccc2F)nc1C (configuration not stated) returned mcGAS MS inh -3.
`O=c1c(=Cc2ccccc2I)sc2nc3ccccc3n12` gave mcGAS MS inh -3.
Screening N#Cc1cccc(NC(=O)CN2CCC3(CC2)OCc2ccccc23)c1 returned mcGAS MS inh -2.
Cc1nnc2sc(-c3cccc(NC(=S)NC(=O)c4cc5ccccc5o4)c3)nn12 was read as mcGAS MS inh -5.
For C=C(Cl)Cn1c(NCc2ccccc2)nc2ccccc21 the results were mcGAS MS inh 10.
`CCCc1ccccc1NC(=O)c1oc2c(c1C)C(=O)CCC2` gave mcGAS MS inh -13.
`O=C(Cc1cccnc1)NCCCn1cccc1` gave mcGAS MS inh -4.
CN1CCN(C)C(CNC(=O)C2CC2c2ccc(Cl)c(Cl)c2)C1 (configuration not stated) was read as mcGAS MS inh -4.
